# Results reported in PubChem BioAssay (NCATS).
# Records with an inconclusive call do not appear. Calls of active or inactive are those of the source. Calls come from the whole dose curve; as a rule, active = well fitted activation curve with a large enough effect; inconclusive = small, poorly fitted or top-dose-only effect; inactive = no such curve, though single readings can be large or run the other way.
# Molecular target: Cellular tumor antigen p53 (Homo sapiens) (UniProt P04637)
# Experiment: Primary qHTS for small molecule compounds that upregulate eGFP-tagged delta133p53alpha (in N-terminal) cells. (AID 2060322);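 note: cells pre-induced with doxycycline then dosed without doxycycline; series mostly up to about 56 µM; 0% = DMSO vehicle and 100% = reference activator; nearly all actives have a fitted effect of over 75% in size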
# Details: NCI-H358 eGFP-delta133p53alpha fluorescence, 24 h; activation: active compounds read high
# Procedure, shortened: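 NCI-H358 cells pre-induced 24 h with 10 ng/ml doxycycline for eGFP-delta133p53alpha, plated dox-free and exposed 24 h at 37C to titrated compounds. Fixed, Hoechst-stained; gated GFP peak intensity by laser scanning cytometry, normalized to DMSO (0%) and 57.5 uM 5-azacytidine (100%).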
# Cellular tumor antigen p53 (Homo sapiens), sequence (P04637 whole entry, looked up): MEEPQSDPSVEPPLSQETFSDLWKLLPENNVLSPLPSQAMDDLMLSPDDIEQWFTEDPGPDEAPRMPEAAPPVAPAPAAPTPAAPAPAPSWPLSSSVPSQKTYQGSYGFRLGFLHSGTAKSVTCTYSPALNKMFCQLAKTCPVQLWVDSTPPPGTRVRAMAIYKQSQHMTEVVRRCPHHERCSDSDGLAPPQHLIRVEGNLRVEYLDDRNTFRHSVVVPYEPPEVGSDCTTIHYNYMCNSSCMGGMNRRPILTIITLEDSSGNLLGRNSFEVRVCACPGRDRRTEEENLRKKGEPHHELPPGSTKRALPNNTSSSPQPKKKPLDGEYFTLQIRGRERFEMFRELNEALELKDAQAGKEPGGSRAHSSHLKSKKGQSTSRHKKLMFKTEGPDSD
row,Structure (SMILES),activation
1,O=C(OC[C@H]1O[C@H](O[C@]2(CO)O[C@H](CO)[C@@H](O)[C@@H]2O)[C@H](O)[C@@H](O)[C@@H]1O)c1ccccc1,0.763% (inactive)
2,CC1(C)OC(=O)CC(O)C2(C)C1CC(=O)C1(C)C2C(O)CC2(C)C(c3ccoc3)OC(=O)C3OC321 (stereo not given),-23.7% (inactive)
3,Nc1nc2c(cnn2CCCc2ccc(O)cc2)c2nc(-c3ccco3)nn12,-11% (inactive)
4,C/C=C1/[C@H](O[C@@H]2O[C@H](CO)[C@@H](O)[C@H](O)[C@H]2O)OC=C(C(=O)OC)[C@H]1CC(=O)OCCc1ccc(OC(=O)C[C@@H]2C(C(=O)OC)=CO[C@@H](O[C@@H]3O[C@H](CO)[C@@H](O)[C@H](O)[C@H]3O)/C2=C/C)cc1,-7.14% (inactive)
5,C=C1C(O)CC2C(C(=O)O)=COC(OC3OC(CO)C(O)C(O)C3OC(=O)/C=C\c3ccc(O)cc3)C12 (stereo not given),-22.9% (inactive)
6,COc1cc(/C=C/C(=O)OC(C)(C)C(OC2OC(CO)C(O)C(O)C2O)C(=O)OCc2ccc(OC3OC(CO)C(O)C(O)C3O)cc2)ccc1O (stereo not given),13.7% (inactive)
7,Cc1c(-c2ccc3c(c2)OCO3)oc2ccc(C(O)C(C)O)cc12 (stereo not given),-8.4% (inactive)
8,C=CC1C(OC2OC(CO)C(O)C(O)C2O)OC=C(C(=O)OC)C1CC1CC(=O)CC(CCc2ccc(O)cc2)O1 (stereo not given),19.6% (inactive)
9,COc1ccc(C)c2sc(NC(=O)c3ccncc3)nc12,-15.7% (inactive)
10,O=C(/C=C/c1ccccc1)O[C@@H]1[C@@H](CO)O[C@@](CO)(O[C@H]2O[C@H](CO)[C@@H](O)[C@H](O)[C@H]2O)[C@H]1O,-26% (inactive)
11,C=CCC1=C[C@]2(OC)[C@H](C)[C@@H](c3ccc(OC)c(OC)c3)O[C@]2(OC)CC1=O,-3.57% (inactive)
12,C=C1CC[C@H]2[C@@](C)(CCC(O)[C@@]2(C)CO)[C@@H]1C/C=C(/C(=O)O)C(O)CO (stereo not given in full),-16.1% (inactive)
13,O=C(/C=C/c1ccccc1O)O[C@@H]1O[C@H](CO)[C@@H](O)[C@H](O)[C@H]1O,0% (inactive)
14,C=C1CC[C@H]2[C@@](C)(CCC(O)[C@@]2(C)CO)[C@@H]1CCC1=CCOC1=O (stereo not given in full),-11.5% (inactive)
15,Fc1ccc2nc(CCC#Cc3ccccn3)cn2c1,2.68% (inactive)
16,CC(=O)c1c(C)cccc1O[C@@H]1O[C@H](CO)[C@@H](O)[C@H](O)[C@H]1O,13% (inactive)
17,O=C(OC[C@H]1O[C@@H](Oc2ccccc2COC(=O)C2(O)C=CCCC2O)[C@H](O)[C@@H](O)[C@@H]1O)c1ccccc1 (stereo not given in full),-15.3% (inactive)
18,COc1cc([C@H]2OC[C@]3(OC(C)=O)[C@@H](c4ccc(O[C@@H]5O[C@H](CO)[C@@H](O)[C@H](O)[C@H]5O)c(OC)c4)OC[C@H]23)ccc1O,-3.82% (inactive)
19,COc1cc(/C=C/C=O)cc(OC)c1O[C@@H]1O[C@H](CO)[C@@H](O)[C@H](O)[C@H]1O,-14.3% (inactive)
20,C[C@@H]1C[C@H]2OC(=O)[C@@]3(C)CCC[C@](C)(C23)[C@@]1(O)CCC1=CC(=O)OC1O (stereo not given in full),9.16% (inactive)

row,Structure (SMILES),activation
1,COc1cc([C@H]2OC[C@](O)(Cc3ccc(O[C@@H]4O[C@H](CO)[C@@H](O)[C@H](O)[C@H]4O)c(OC)c3)[C@@H]2CO)ccc1O,-1.53% (inactive)
2,CC(CCc1ccc(O)cc1)O[C@@H]1O[C@H](CO[C@@H]2OC(CO)[C@H](O)[C@H]2O)[C@@H](O)[C@H](O)[C@H]1O (stereo not given in full),-13.7% (inactive)
3,Fc1ccc(CN2CCC(Nc3ccc(C(F)(F)F)nn3)CC2)cc1F,-6.21% (inactive)
4,COc1cc(C2Oc3c(OC)cc(CCCO)cc3C2CO)ccc1O (stereo not given),-18.8% (inactive)
5,CC1(C)C=Cc2c(ccc3c2[N+]([O-])=C2C3(O)CC34NC(=O)C5(CCCN5C3=O)CC4C2(C)C)O1 (stereo not given),6.25% (inactive)
6,CC1=C2C[C@H]3OC(=O)[C@H](O)[C@@]4(O)[C@@H](C)[C@@H](O)[C@H](O)C([C@@]2(C)[C@H](O)[C@@H](O)C1)[C@@]34C (stereo not given in full),-11.5% (inactive)
7,CC(C)S(=O)(=O)N[C@H]1CCOC[C@@H]1c1ccc(-c2ccc(C#N)s2)cc1,-15% (inactive)
8,O=C(/C=C/c1ccc(O)c(O)c1)O[C@H]1[C@@H]2C=CO[C@@H](O[C@@H]3O[C@H](CO)[C@@H](O)[C@H](O)[C@H]3O)[C@@H]2[C@@]2(CO)O[C@@H]12,22.3% (inactive)
9,CC(CO[C@@H]1O[C@H](COC(=O)/C=C/c2ccc(O)c(O)c2)[C@@H](O)[C@H](O)[C@H]1O)C1(O)COC(=O)C1 (stereo not given in full),6.87% (inactive)
10,CC1(C(=O)O)CC[C@]2(C(=O)OC3OC(CO)C(O)C(O)C3O)CC[C@]3(C)C(=CCC4[C@@]5(C)CC[C@H](OC6OCC(O)C(O)C6OC6OC(CO)C(O)C(O)C6O)C(C)(C)C5CC[C@]43C)C2C1 (stereo not given in full),-5.34% (inactive)
11,CC/C=C\CCO[C@@H]1O[C@H](CO[C@@H]2OC[C@H](O)[C@H](O)[C@H]2O)[C@@H](O)[C@H](O)[C@H]1O,-3.57% (inactive)
12,CC1=C(CCC(C)O[C@@H]2O[C@H](CO)[C@@H](O)[C@H](O)[C@H]2O)C(C)(C)CCC1=O (stereo not given in full),-16.8% (inactive)
13,COc1cc(O)cc(O[C@@H]2O[C@H](CO)[C@@H](O[C@@H]3OC[C@](O)(CO)[C@H]3O)[C@H](O)[C@H]2O)c1OC,-14.5% (inactive)
14,C=C[C@H]1[C@H](O[C@@H]2O[C@H](CO)[C@@H](O)[C@H](OC(=O)/C=C/c3ccc(O)c(OC)c3)[C@H]2O)OC=C2C(=O)OCC[C@]21O,-1.53% (inactive)
15,COc1cc(C2Oc3c(OC)cc(/C=C/C(=O)OC[C@H]4O[C@@H](OC(C)(C)C(=O)O)[C@H](O)[C@@H](O)[C@@H]4O)cc3C2CO)ccc1O (stereo not given in full),-9.16% (inactive)
16,COc1cc2ncnc(Nc3ccc(O)cc3)c2cc1OC,4.46% (inactive)
17,C[C@@H]1O[C@@H](O[C@H]2[C@@H]3C=CO[C@@H](O[C@@H]4O[C@H](CO)[C@@H](O)[C@H](O)[C@H]4O)[C@@H]3[C@@]3(CO)O[C@@H]23)[C@H](O)[C@H](OC(=O)/C=C/c2ccc(O)c(O)c2)[C@H]1O,2.29% (inactive)
18,CC1(C)CC[C@]2(C(=O)O[C@@H]3O[C@H](CO)[C@@H](O)[C@H](O)[C@H]3O)CC[C@]3(C)C(=CCC4[C@@]5(C)C[C@@H](O)[C@H](O)C(C)(C)C5[C@H](O)C[C@]43C)[C@@H]2[C@@H]1O (stereo not given in full),-11.5% (inactive)
19,CC1(C)CCC[C@@]2(C)[C@H]1[C@H](O)C=C1COC(=O)[C@@]12O,-4.58% (inactive)
20,CC(/C=C/C1(O)C2(C)COC1(C)CC(=O)C2)O[C@@H]1O[C@H](CO)[C@@H](O)[C@H](O)[C@H]1O (stereo not given in full),2.68% (inactive)
